NCOA2 inhibitor: inhibits human steroid receptor coactivator 2; Q15596; HEK293 GAL4-SRC2 luciferase reporter, luminescence; inhibition, % at 9 µM; actives 0.17% (n = 370,000); AID 651957;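 active = inhibition above the mean inhibition of all tested compounds plus 3 SD, set per campaign, cut at about 52% in these data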;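 note: 0% = DMSO treated cells and 100% = cells given Gossypol at 36 µM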
LRH-1 inv ag: NR5A2 inverse agonism in reporter assay | O00482 | HEK293T StAR-luciferase reporter, LRH-1 transfected, 24 h | inhibition, % at 3.6 µM | actives 0.13% (n = 360,000);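 active = inhibition above the mean inhibition of all tested compounds plus 3 SD, cut at about 73% in these data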;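 note: 0% = DMSO wells and 100% = reporter-only cells lacking LRH-1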
SRC3 inh: human NCOA3 inhibition | actives 0.17% (n = 360,000) | HEK293 GAL4-SRC3 luciferase reporter, luminescence | inhibition, % at 3.6 µM;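 active = inhibition above a per-campaign cutoff, the mean of all compounds plus 3 SD, cut at about 60% in these data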;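 note: 0% = DMSO-treated cells and 100% = gossypol-treated cells at 36 µM; higher means less SRC3-driven luciferase light from the GAL4 reporter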
SRC1 inh: inhibits human SRC1 coactivator. Q15788. HEK293 GAL4-SRC1 luciferase reporter, luminescence. inhibition, % at 3.6 µM. actives 0.12% (n = 360,000). AID 588354;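 active = inhibition above the campaign mean plus 3 SD, with each screening campaign given its own cutoff, cut at about 60% in these data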;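 note: 0% = DMSO treated cells and 100% = gossypol at 36 µM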
Efflux pump mplx: inhibitors of Candida antifungal efflux pumps expressed in yeast; S. cerevisiae Candida pump triplex, Nile Red efflux; inhibition, % at 10 µM; actives 0.44% (n = 330,000);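 active = plate passing quality check with inhibition over a set limit, or well fluorescence over plate mean plus 4 SD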;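 note: Nile Red retained in pooled yeast measured as flow cytometry median fluorescence; 0% = buffer negative control and 100% = Enniatin B positive control; higher means more Nile Red kept so more efflux inhibition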
COUP-TFII inh: NR2F2 (human) inhibition, primary screen; P24468; inhibition, % at 8.6 µM; HEK293T NGFI-A luciferase reporter, luminescence; actives 0.7% (n = 370,000);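 active = inhibition above a per-plate cutoff, mean inhibition of test wells between control levels plus 3 SD, cut at about 38% in these data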;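 note: cells cotransfected with COUP-TFII expression vector driving the NGFI-A reporter; 0% = median of COUP-TF2 test wells and 100% = reporter-only cells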
Target sequence (P24468 whole entry, looked up): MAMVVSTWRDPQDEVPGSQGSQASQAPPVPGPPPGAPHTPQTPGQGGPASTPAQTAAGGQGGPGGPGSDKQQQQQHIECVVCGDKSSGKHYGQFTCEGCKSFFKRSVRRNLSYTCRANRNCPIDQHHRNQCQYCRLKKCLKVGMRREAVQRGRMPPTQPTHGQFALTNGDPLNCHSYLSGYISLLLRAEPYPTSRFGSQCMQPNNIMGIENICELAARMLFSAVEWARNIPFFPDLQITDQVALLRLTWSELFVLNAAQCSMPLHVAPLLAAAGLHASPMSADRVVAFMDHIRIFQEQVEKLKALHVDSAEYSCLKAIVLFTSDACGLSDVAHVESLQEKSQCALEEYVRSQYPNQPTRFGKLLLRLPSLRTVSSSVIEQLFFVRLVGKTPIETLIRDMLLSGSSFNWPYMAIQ
Gal4-VP16 ctr: inhibits VP16 reporter, flagging COUP-TFII antagonist hits; HEK293 Gal4-VP16 luciferase reporter, luminescence; inhibition, % at 8.5 µM; actives 25% (n = 2,500); shares compounds with COUP-TFII inh; in the data active = inhibition above about 13%
NR2F2 inh conf: COUP-TFII (NR2F2) inhibition, confirmation assay; shares compounds with COUP-TFII inh; HEK293 NGFI-A luciferase reporter, luminescence; inhibition, % at 8.5 µM; actives 45% (n = 2,500);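 active = mean inhibition over three repeats above a set limit taken from the earlier primary screen, cut at about 38% in these data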;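 note: 100% = cells given the luciferase reporter alone without the COUP-TF2 vector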
* = called active by the depositor; . = not tested or not shown. Rows were chosen to be rich in hits. Some 1.2% of all compounds tested hit in one or more screens of this group.

SMILES | NCOA2 inhibitor | LRH-1 inv ag | SRC3 inh | SRC1 inh | Efflux pump mplx | COUP-TFII inh | Gal4-VP16 ctr | NR2F2 inh conf
O=C(O)COCC(=O)NCc1nc(-c2ccc(C(F)(F)F)cc2)no1 | 10 | 12 | -6 | -20 | 0 | 7 | . | .
O=c1[nH]c(=O)c2ncc(-c3ccc(Cl)cc3)nc2[nH]1 | . | . | . | . | 0 | . | . | .
Fc1ccc2[nH]c3c(NCc4ccccc4)ncnc3c2c1 | 31 | 31 | 16 | 25 | 0 | 55* | 1 | 38*
O=C(COc1ccc(C(=O)c2ccccc2)cc1)Nc1cccnc1 | 19 | 38 | 4 | -1 | 0 | 66* | 6 | 60*
CCc1noc(C)c1C(=O)OCC(=O)NCc1ccc(Cl)cc1 | 17 | -17 | 7 | -1 | 0 | -7 | . | .
CC1CN(c2ccnc3cc(Cl)ccc23)CCN1C(=O)c1ccc(Cl)cc1 (centres undefined) | . | . | . | . | . | 50* | 4 | 16
O=C1C=C(O)C(n2cncn2)C(c2ccc3c(c2)OCO3)C1 (centres undefined) | -28 | -6 | -5 | -20 | 0 | -7 | . | .
CCC(=O)Nc1ccc2c(c1)OCCO2 | 0 | -22 | -2 | -8 | 0 | -14 | . | .
Cc1c(C(=O)NCc2ccc(Cl)c(Cl)c2)sc(=O)n1Cc1ccc(C(=O)N(C)C)cc1 | -5 | 32 | 22 | -4 | . | 50* | 1 | 4
NS(=O)(=O)c1cnccc1Nc1cccc(Br)c1 | -20 | 11 | 13 | 11 | 0 | -10 | . | .
CCOCCOC(=O)c1[nH]c2c(c1C)C(=O)CC(c1ccc(OC)c(OC)c1)C2 (centres undefined) | 2 | 9 | 6 | -2 | 0 | 46* | -4 | 7
O=C(NC(Nc1nc2ccc([N+](=O)[O-])cc2s1)(C(F)(F)F)C(F)(F)F)c1cccnc1 | -29 | 91* | 78* | 69* | 0 | 77* | 7 | 70*
Cc1ccccc1CCNC(=O)c1ccc(Cl)c(S(=O)(=O)N2CC(C)OC(C)C2)c1 (centres undefined) | 29 | 10 | 24 | 18 | 0 | 67* | 1 | 34
COC(=O)C1C(=O)C=C(Nc2ccc(F)cc2)CC1c1ccc(OC)cc1 (centres undefined) | -41 | -43 | -29 | -39 | 0 | -11 | . | .
COCCCn1c(C)cc(C(=O)COC(=O)C23CC4CC(CC(O)(C4)C2)C3)c1C | -25 | -18 | -1 | 20 | . | 27 | . | .
c1ccc(Nc2ncnc3sc4c(c23)CCC4)cc1 | 12 | -2 | 13 | 17 | 0 | 15 | . | .
Cc1nc2cc(NC(=O)c3ccc(S(=O)(=O)N(C)c4ccccc4)cc3)ccc2o1 | 16 | -7 | 2 | -19 | 0 | 49* | -85 | 26
O=C(COC(=O)C1CC1)Nc1ccc2c(c1)OCO2 | -49 | -12 | 6 | -9 | 0 | -31 | . | .
Cc1ccc(S(=O)(=O)N(C)Cc2ccc(C(=O)N/N=C/c3ccc(OC(F)F)cc3OC(F)F)cc2)cc1 | 12 | 25 | 46 | 39 | 0 | 70* | 10 | 74*
CC(=O)N1CCc2cc(S(=O)(=O)NCCC3=CCCCC3)ccc21 | -23 | 30 | 18 | 13 | 0 | 47* | 5 | 36
CCOC(=O)C1=C(C)N=c2s/c(=C\c3ccc(O)c([N+](=O)[O-])c3)c(=O)n2C1c1ccccc1OC (centres undefined) | -12 | -19 | 4 | 1 | 1 | 10 | . | .
O=c1cc(SCc2ccccc2)nc[nH]1 | -15 | -10 | 2 | 6 | . | -4 | . | .
CCCn1c(NC(=O)c2ccc(Cl)c(S(=O)(=O)N3CCCC3)c2)nc2ccccc21 | 21 | -1 | -9 | -33 | 0 | 44* | -8 | 15
Fc1ccc(NC(=S)N2CCCN(c3ccc(C(F)(F)F)cn3)CC2)c(F)c1 | 18 | 43 | 19 | 25 | 1 | 64* | 5 | 63*
CCN(CC)S(=O)(=O)c1ccc(N2CCN(c3ccccc3OC)CC2)c(N)c1 | 18 | 16 | 12 | 5 | 0 | 48* | 6 | 22
SMILES | NCOA2 inhibitor | LRH-1 inv ag | SRC3 inh | SRC1 inh | Efflux pump mplx | COUP-TFII inh | Gal4-VP16 ctr | NR2F2 inh conf
CC(=O)N1CC2(C)CN(C(C)=O)CC(C)(C1)C2 | -9 | -4 | 6 | -25 | 0 | 3 | . | .
O=C(CCc1ccccc1)NCc1ccccc1 | -12 | -1 | 14 | -7 | 0 | -9 | . | .
Cc1ccc2c(c1)[nH]c1c(N3CCN(Cc4ccccc4)CC3)ncnc12 | 3 | 23 | 20 | 14 | 0 | 67* | 0 | 40*
CCC1CCCCN1S(=O)(=O)c1c(C)n(C)c(=O)n(C)c1=O (centres undefined) | -48 | 7 | 19 | -6 | 0 | 1 | . | .
COc1ccc(NC(=O)O/N=C/c2c(C)nn(C(C)(C)C)c2C)cc1 | -76 | -26 | -2 | -23 | 0 | 18 | . | .
CCc1c(C2CC2)ncn1Cc1cccc(-c2ccccc2)c1 | -3 | 33 | . | . | . | 24 | . | .
COc1cc(CNc2ncnc3c2ncn3[C@H]2CN(Cc3ccc(-c4ccccc4)cc3)C[C@@H](CO)O2)cc(OC)c1OC | 10 | 33 | 13 | 12 | . | 59* | 4 | 48*
COc1ccc(-c2cc3nc(C)n(N)c(=O)c3s2)cc1 | 71* | 28 | 70* | 58 | 0 | 66* | 60* | 77*
COc1ccc(Cl)c(-c2cc(C(=O)Nc3ccc(C)c(NS(C)(=O)=O)c3)[nH]n2)c1 | 19 | 21 | -2 | -7 | . | 25 | . | .
CCC1Sc2ccc(S(=O)(=O)Nc3ccc(OC)c(OC)c3)cc2NC1=O (centres undefined) | 30 | 25 | 14 | -9 | 0 | 52* | -7 | 17
COc1ccc(CC(=O)Nc2cccc(SC)c2)cc1OC | 11 | 31 | 21 | 18 | . | 41* | 17* | 38*
OC(CNc1ncnc2sccc12)c1ccccc1 (centres undefined) | -17 | -57 | -52 | -55 | 0 | 40* | -150 | -35
CC(=O)CC1c2ccccc2C=C(c2ccsc2)N1c1ccc(-c2cccs2)cc1 (centres undefined) | 6 | 16 | . | . | . | 46* | -15 | -4
Cc1ccc2nc(C(C)(C)C)c(Cc3cccc(F)c3)n2c1 | -62 | -35 | -18 | -8 | . | -39 | . | .
Cc1ccc(/C=C2\SC(=S)N(CCCC(=O)NNC(=O)c3ccccc3O)C2=O)cc1 | 88* | 24 | 58 | 53 | 0 | 70* | 23* | 39*
CC1(Cc2ccc3ccccc3n2)C(=O)Nc2ccc(OC(F)(F)F)cc21 (centres undefined) | 14 | 16 | -1 | -1 | . | 90* | 0 | 10
COc1ccc(CN2CCN(C(=O)c3ccc(S(=O)(=O)N4CCCCCC4)cc3)CC2)cc1 | -34 | 27 | 21 | 25 | . | 63* | 3 | 48*

From PubChem BioAssay
